Assay outcomes as filed in PubChem BioAssay.
BCR signal inh = blocks chronic active B-cell receptor signaling; ABC-DLBCL IkBa-CBG/CBR reporter, luminescence ratio, 4 h; Potency, µM (top dose mostly 46.1 µM), for the others: at the top dose activity change, negative = inhibition, actives largely listed as inhibitors; 0.05% of 340,000 active; AID 493014; active = well fitted inhibition curve with a large enough effect in the signal ratio, with a control signal flat, not every such curve was filed as active; inconclusive = small, poorly fitted or top-dose-only effect, or effect the other way, or a change in a side signal; the % refers to the signal ratio;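 also: potency is read from the fitted curve at half-maximal effect; plate controls were basal doxycycline-induced cells for no effect and cells given 10 µM MG132 for full effect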
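TMD8 human ABC-DLBCL cells with doxycycline-inducible IκBα–green luciferase fusion and unfused red luciferase, in 0.5% FBS medium; compounds up to 46 uM, 4 h at 37C. Green/red luminescence ratio, filter-overlap corrected, fitted to concentration-response curves.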
SW480 rereplic = induces DNA re-replication in SW480 colon adenocarcinoma cells; SW480 DNA re-replication, Hoechst DNA content imaging, 48 h; Potency, µM (series often up to 46.1 µM), for inactives: at the top dose re-replication activation, hits mostly activators; AID 624297; 1.8% of 340,000 active; also: potency is read from the fitted curve at half-maximal effect; % of control where 0% means no effect; nearly all actives have a fitted effect of over 55% in size
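Treated cells incubate 48 hr (37 C, 5% CO2), are stained 40 min with Hoechst, and nuclear fluorescence is enumerated; a rise in nuclei with high DNA signal marks re-replication.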
MCF10A rereplic = DNA re-replication induction in MCF 10a cells; MCF 10A DNA re-replication, Hoechst nuclear intensity, 48 h; Potency, µM (highest dose often 46.1 µM), without a hit: top-dose activity, positive = re-replication, most hits filed as activators; AID 624296; 2.9% of 350,000 active; also: potency is read from the fitted curve at half-maximal effect; % of control where 0% means no effect; nearly all actives have a fitted effect of over 50% in size
VP16 counter = Gal4-VP16 reporter inhibition counter-screen. Drosophila S2 Gal4-VP16 UAS-luciferase, luminescence, 20 h. Potency, µM (doses to about 53.6 µM), inactives show at the top dose activity, negative = inhibition, actives largely listed as inhibitors. 3.5% of 310,000 active;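 also: Gal4-VP16 expression switched on by copper sulfate through the metallothionein promoter; potency is read from the fitted curve at half-maximal effect; % is scaled to controls: 0 for no effect and ±100 for the full control effect; nearly all actives have a fitted effect of over 50% in size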
RORgamma inh = ROR gamma (mouse) transcription inhibition. Drosophila S2 Gal4-RORgamma UAS-luciferase reporter, 20 h. Potency, µM (series often up to 53.6 µM), for the others: at the highest dose activity change, negative = inhibition, hits mostly inhibitors. AID 2551. 5.4% of 310,000 active; also: potency is read from the fitted curve at half-maximal effect; % is scaled to controls: 0 for no effect and ±100 for the full control effect; nearly all actives have a fitted effect of over 60% in size
Target sequence (P51450 whole entry, looked up, the tested form may be a part): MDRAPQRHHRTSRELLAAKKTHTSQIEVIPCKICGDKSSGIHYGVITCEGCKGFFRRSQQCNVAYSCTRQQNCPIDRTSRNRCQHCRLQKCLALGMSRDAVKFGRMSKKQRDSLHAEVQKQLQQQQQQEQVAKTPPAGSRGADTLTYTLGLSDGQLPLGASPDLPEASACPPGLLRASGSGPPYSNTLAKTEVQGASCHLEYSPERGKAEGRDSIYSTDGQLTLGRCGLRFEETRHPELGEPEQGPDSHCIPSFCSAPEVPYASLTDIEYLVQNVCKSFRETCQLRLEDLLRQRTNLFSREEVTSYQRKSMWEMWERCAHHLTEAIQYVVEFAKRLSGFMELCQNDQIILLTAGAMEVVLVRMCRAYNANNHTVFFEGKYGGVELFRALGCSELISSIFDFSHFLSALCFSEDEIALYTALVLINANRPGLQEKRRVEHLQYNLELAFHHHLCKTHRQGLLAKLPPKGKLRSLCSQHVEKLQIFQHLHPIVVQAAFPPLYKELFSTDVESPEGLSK
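Schneider cells (Drosophila), stable Gal4 DBD–ROR gamma + UAS-luc; 1 hr cmpd preincubation; Cu2+ induction 700 uM final; 20 hr ambient; luminescence.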
Giardia killer = Giardia lamblia killing; Giardia lamblia trophozoite viability; activity change, % at 7.66 µM, hits read low; 0.15% of 340,000 active; AID 540267; in the data active = activity change below about -80%; inconclusive = between about -30% and that limit;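 also: parasites exposed to compound for two days anaerobically before the ATP read; % is scaled to controls: 0 for no effect and ±100 for the full control effect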
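Luminescent ATP signal served as the viability read-out, measured 15-30 min after adding ATP detection reagent to trophozoites that had been incubated with compounds for 48 hrs at 37 deg C anaerobically at 100 cells/well.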
* hit, by the source's call; ? = inconclusive; . = not tested or not shown; [ ] = another dose, or the depositor's remark. Shown are actives, neighbours in structure and some others; about 8.3% of the full set was active somewhere. Unless noted, calls follow the shape of the dose curve; as a rule, active = well fitted curve in the direction sought with a large enough effect; inconclusive = small, poorly fitted or top-dose-only effect, or another doubt; inactive = no such curve, though single readings can be large; an effect the other way counts as inactive or inconclusive.

SMILES	BCR signal inh	SW480 rereplic	MCF10A rereplic	VP16 counter	RORgamma inh	Giardia killer
COc1ccc(C2C3=C(COC3=O)Oc3cc4c(cc32)OCO4)cc1OC (stereo not drawn)	.	5.8µM*	2.3µM*	.	.	20
O=C(CNC(=O)c1ccc(Br)cc1)N/N=C/c1ccc[nH]1	?	-12%	?	3%	-4%	-21
Cc1nc(N2CCN(S(=O)(=O)c3cccc4nonc34)CC2)c2c3c(sc2n1)CCCC3	-2%	1%	18µM*	4%	-34%	-5
COc1ccc(CCNc2ncnc3[nH]ncc23)cc1OC	?	-1%	14%	13µM*	-27%	-11
Cc1ccc2c(Cl)cc(Cl)c(OCC(=O)NCc3ccco3)c2n1	-1%	.	.	11µM*	7.1µM*	.
CCOc1ccc(C(=O)Nc2nnc(NC(=S)Nc3ccccc3)s2)cc1	-12%	12%	13%	1.6µM*	0.35µM*	-28
CC1(c2nnc(-c3ccncc3)o2)CC(c2ccc(Cl)cc2)=NO1 (stereo not drawn)	.	-8%	9.2µM*	.	.	-21
Clc1cccc(Cl)c1CO/N=C/c1c(-c2ccccc2)nc2n1CCS2	20%	12%	?	-2%	7.1µM*	2
CCN(CC(=O)NCc1ccc(F)cc1)Cc1nc2cc(Cl)ccc2c(=O)[nH]1	?	-3%	18%	?	7%	0
CS(=O)(=O)c1cccc(-c2nnc(NC(=O)c3ccc(S(=O)(=O)N4CCCC4)cc3)o2)c1	-8%	0%	18%	.	.	-6
O=C(c1cccs1)N1CCN(c2ccc(F)cc2)CC1	?	-5%	0%	4%	1%	5
COc1ccc(-c2cc3nc(C)cc(NCCO)n3n2)cc1	?	-12%	-1%	-5%	24%	-15
CCOc1ccc2nc(NS(=O)(=O)Cc3ccccc3)sc2c1	7.3µM*	?	0.23µM*	14%	-13%	-6
Cc1ccc(NC(=O)CSc2nc3ccccc3c3nc(CCc4c(C)n[nH]c4C)nn23)cc1F	?	10µM*	3.7µM*	?	?	-9
CCOC(=O)C1CSC(Cc2ccc(OCc3ccc([N+](=O)[O-])cc3)cc2)N1 (stereo not drawn)	.	.	.	?	14µM*	.
CN1CCN(NC(=O)c2cc(-c3ccc(Br)s3)nc3ccccc23)CC1	12%	?	23µM*	-19%	-20%	-6
O=C(CCN1C(=O)C2C3C=CC(C3)C2C1=O)N1CCN(c2ccccn2)CC1 (stereo not drawn)	-6%	7%	1%	-5%	-18%	5
CC(=O)c1ccc(NC(=O)c2c(C)nn(-c3ccccc3)c2Cl)cc1	-14%	-7%	-1%	?	11µM*	-8
COc1cc(Cl)c(C)cc1NC(=O)c1ccc(NS(=O)(=O)c2ccc(F)c(F)c2)cc1	-2%	?	?	8%	1%	-24
CN(C)/C=C1\NC(=S)N(c2ccccc2)C1=O	6%	1%	-4%	1%	-21%	3
O=S(=O)(Cc1ccc(Cl)cc1)Nc1ccc(Cl)cn1	16%	-2%	1%	6%	7%	-4
COc1cc2nc(CN(C)Cc3nc4ccccc4c(=O)[nH]3)[nH]c(=O)c2cc1OC	18%	16µM*	?	3.5µM*	1.6µM*	16
CCOc1ccc(-c2ccc(SCC(=O)Nc3nnc(CC)s3)nn2)cc1	0%	0%	3%	-16%	?	?
CC(=NNC(=O)c1ccncc1)c1ccc(O)cc1O	.	?	?	.	.	12
S=c1[nH]nc([C@@H]2C[C@H]2c2ccccc2)n1-c1ccccc1Cl	1%	-10%	-1%	10µM*	1.4µM*	28
SMILES	BCR signal inh	SW480 rereplic	MCF10A rereplic	VP16 counter	RORgamma inh	Giardia killer
CCOc1ccc(CNC(=S)N/N=C/c2cccnc2)cc1	-7%	-2%	13%	?	7.9µM*	4
COc1cc(C#Cc2c(C=O)n(C)c3ccccc23)cc(OC)c1	1%	8.2µM*	5.8µM*	.	.	6
Cc1ccc(C)c(N2CCN(C(=O)c3ccc(N4CCOCC4)c([N+](=O)[O-])c3)CC2)c1	3%	25%	30%	-8%	22%	2
CCCCN1CN(S(=O)(=O)c2ccc(OC)cc2)c2nc3ccccc3nc21	12%	29%	-11%	-10%	8%	-10
Cc1cccc(NC(=S)N2CCCCC2c2cccnc2)c1C (stereo not drawn)	5%	-4%	2%	8%	-28%	2
CCOC(=O)C1=C(Cc2ccc(OC)cc2)C(=O)c2ccccc2C1=O	?	6.5µM*	9%	?	10µM*	-14
O=C(CSc1nnc(-c2ccncc2)n1Cc1ccco1)OC1CCCCC1	15%	0%	0%	?	10µM*	0
C/C(=N\NC(=O)c1cccc(N/N=C(\C)c2cc(O)ccc2O)c1)c1cc(O)ccc1O	?	?	0%	?	6.3µM*	-9
CC(C)(C)CC(C)(C)NC(=S)Nc1ccc2nc(-c3ccccn3)c(-c3ccccn3)nc2c1	-11%	?	8%	?	7.1µM*	3
O=C(Nc1cc(-c2ccccc2)nn1-c1c(Cl)cccc1Cl)c1ccc(F)cc1	2%	1%[9.22 µM]	15µM*	.	.	-5
COc1ccccc1NS(=O)(=O)c1cc(C(=O)N2CCN(C(=O)c3ccco3)CC2)ccc1F	.	8%	14%	.	.	1
COc1ccccc1-c1cc(SC)c(C#N)c(=O)o1	?	18µM*	7.3µM*	?	?	-15
COc1cc2c(cc1OC)C1O[C@](CCCCN3C(=O)c4ccccc4C3=O)(C2)Oc2cc(C)n(Cc3ccccc3)c(=O)c21	?	.	.	?	-23%[10 µM]	.
O=C1CC(N2CCCN(C3CC(=O)N(c4ccc(F)cc4)C3=O)CC2)C(=O)N1c1ccc(F)cc1 (stereo not drawn)	2%	-4%	15%	?	18µM*	2
CSc1nc(N(C)NC(=O)c2ccc(F)cc2)c2ccccc2n1	?	2.3µM*	1.8µM*	6%[0.365 µM]	?	-3
Cn1ccnc1-c1nc2ccccc2[nH]c1=O	-4%	?	7%	3.5µM*	3.5µM*	-15
CCOc1ccc(/C=N/NC(=S)NC2CC3C=CC2C3)cc1 (stereo not drawn)	-27%	?	4%	3.2µM*	1µM*	-16
COc1ccc(S(=O)(=O)N(C)C[C@H]2Oc3c(NS(=O)(=O)c4ccc(F)cc4)cccc3C(=O)N([C@H](C)CO)C[C@@H]2C)cc1	0%	-6%	6%	.	.	20
COc1ccc(C(Nc2cc(C)ccn2)c2ccc3ccc(C)nc3c2O)cc1 (stereo not drawn)	?	?	0%	3.5µM*	2.5µM*	15
COC(C[C@H]1O[C@H]1[C@@H](O)[C@@H](C)OCc1ccccc1)OC	0%	31%[9.22 µM]	2%	3%	-24%	-8
